Compound activity from PubChem BioAssay.
FBPA Giardia inh – qHTS Assay for Inhibitors of Fructose-1,6-bisphosphate Aldolase from Giardia Lamblia. A8B2U2. purified Giardia FBPA. Potency, µM (top dose mostly 59.6 µM), inactives show top-dose activity, negative = inhibition, actives largely listed as inhibitors. 290,000 tested, 0.71% active; also: potency is read from the fitted curve at half-maximal effect; nearly all actives have a fitted effect of over 55% in size
Target sequence (A8B2U2 whole entry, looked up): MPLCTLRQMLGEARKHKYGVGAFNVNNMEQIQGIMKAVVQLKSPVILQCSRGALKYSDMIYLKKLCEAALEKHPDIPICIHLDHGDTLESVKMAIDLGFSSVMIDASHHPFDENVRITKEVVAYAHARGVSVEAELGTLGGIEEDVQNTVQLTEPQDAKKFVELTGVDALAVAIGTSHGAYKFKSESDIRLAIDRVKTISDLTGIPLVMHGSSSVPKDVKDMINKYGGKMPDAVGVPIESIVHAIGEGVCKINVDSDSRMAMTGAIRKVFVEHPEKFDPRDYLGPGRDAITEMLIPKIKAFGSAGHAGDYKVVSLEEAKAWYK
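Giardia FBPA (40 nM reagent) was preincubated 10 min at RT with compound (up to 57.5 uM final), then substrate plus GAPDH/TPI/NAD/arsenate coupling system with diaphorase/resazurin was added; resorufin fluorescence (525/598 nm) was read after 20 min.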
Pf growth 96h – Primary qHTS for delayed death inhibitors of the malarial parasite plastid, 96 hour incubation. P. falciparum luciferase reporter growth, 96 h. Potency, µM (highest dose often 28.7 µM), without a hit: at the highest dose activity change, negative = inhibition, usual class: inhibitors. 320,000 tested, 6.9% active; also: potency is read from the fitted curve at half-maximal effect
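Infected RBCs, 2% Hct / 0.05% parasitemia final; luciferase-reporter P. falciparum; cpd 96 h, 37 C, 5% CO2; luciferase detection reagent; luminescence.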
Pf growth 48h – Primary qHTS for delayed death inhibitors of the malarial parasite plastid, 48 hour incubation. P. falciparum luciferase growth in erythrocytes, 48 h. Potency, µM (highest dose often 28.7 µM), for inactives: at the highest dose activity change, negative = inhibition, usual class: inhibitors. 310,000 tested, 5.9% active; also: potency is read from the fitted curve at half-maximal effect
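Luminescence readout; reporter = integrated firefly luciferase in P. falciparum. RBC culture at 2% hematocrit, 0.1% parasitemia final, 37 C/5% CO2; decreased signal taken as growth inhibition.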
Sm TGR block – qHTS Assay for the Inhibitors of Schistosoma Mansoni Peroxiredoxins | Schistosoma mansoni thioredoxin glutathione reductase (TGR), Q962Y6 | purified TGR, DTNB reduction, TNB absorbance 405 nm | Potency, µM (series often up to 114 µM), without a hit: at the top dose activity change, negative = inhibition, hits mostly inhibitors | 360,000 tested, 3% active | AID 485364, 2010; also: potency is read from the fitted curve at half-maximal effect; nearly all actives have a fitted effect of over 60% in size
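First, TGR (20 nM dispensed) and NADPH were mixed with compound. Second, a 15 min room-temperature incubation followed. Third, further NADPH and then DTNB were added to start the reaction. Finally, TNB absorbance was monitored kinetically.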
HCMV inh – qHTS Assay for inhibitors of the human cytomegalovirus (HCMV); HFF cells, HCMV-luciferase reporter, 72 h; active compounds read low; activity change, negative = inhibition, % at 57.5 µM; 410,000 tested, 4.5% active; in the data active = activity change below about -60%; inconclusive = no clear call, values can overlap the other calls; inactive = above about -39%
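Two-dose cell screen: HFF monolayers treated with compounds and infected with luciferase-expressing HCMV at 1 PFU/cell, 72 h at 37C, then lysed for luciferase measurement.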
* hit, by the source's call; ? = inconclusive; . = no result given; ! = not active in a repeat; [ ] = remark or other dose. Compounds with a hit are over-represented: about 14% of the library has one in this group of screens. Unless noted, calls follow the shape of the dose curve; as a rule, active = well fitted curve in the direction sought with a large enough effect; inconclusive = small, poorly fitted or top-dose-only effect, or another doubt; inactive = no such curve, though single readings can be large; an effect the other way counts as inactive or inconclusive. % is scaled to controls: 0 for no effect and ±100 for the full control effect.

SMILES | FBPA Giardia inh | Pf growth 96h | Pf growth 48h | Sm TGR block | HCMV inh
CCc1ccccc1N1C(=O)CN(Cc2cc(OC)c(OC)c(OC)c2)C1=S | 17.2% | ? | 5.22µM* | 16.2% | -14.8
CC1CCCCC1N(C)C1CCN(C(=O)CNC(=O)/C=C/c2cccc(Cl)c2)CC1 (stereo not drawn) | 2.8% | -6.1% | ? | 35.5µM* | -100.0*
Cc1onc(-c2ccccc2)c1C(=O)Nc1ncc([N+](=O)[O-])s1 | . | 35.2% | ? | -2.6% | -95.5*
CCc1ccccc1NC(=O)CNC(=O)c1cn(Cc2ccccc2)nc1-c1cccnc1 | . | 5.86µM* | ? | -7.4% | -11.4
COc1cc(/C=N/Nc2nc3ccccc3[nH]2)cc(OC)c1O | -7.2% | 0.928µM* | 1.65µM* | -8.8% | 59.8
O=C1[C@H](Oc2ccccc2)[C@@H](c2ccccc2)N1c1ccncc1 | . | . | . | . | -5.6
O=C(N/C(=C/c1ccc(Cl)cc1)c1nc2ccccc2[nH]1)c1ccco1 | 6.2% | 214.4% | 6.2% | 0.0% | -21.8
Nc1ccccc1NC(=O)CCn1c(=S)[nH]c2ccccc2c1=O | . | ? | -14.6% | 5.5% | 0.0
CC1=C(C(=O)OC2CCC(C)CC2)C(c2ccc(O)c([N+](=O)[O-])c2)NC(=O)N1 (stereo not drawn) | 4.8% | ? | -14.5% | -13.1% | 14.8
CCC(=O)Nc1nc2ccccc2n1Cc1ccc(C)cc1 | 17.5% | 0.2% | 2.94µM* | 4.8% | ?
c1ccc(-n2cc(CN3CCCC3)c(-c3ccc4c(c3)OCO4)n2)cc1 | -0.1% | ? | 5.22µM* | 6.9% | -30.3
CCC(C)NC(=O)c1cc2c(=O)[nH]c3ccc(C)cc3c2s1 (stereo not drawn) | 1.0% | 36.4% | ? | 1.5% | -28.7
COC(=O)c1ccc2c(c1C(=O)OC)CN(S(=O)(=O)C(C)(C)C)[C@@H]2CCO | . | . | . | . | 10.0
CN(C)S(=O)(=O)c1ccc(C(=O)Nc2cc(S(=O)(=O)Nc3ccccc3Cl)ccc2N2CCCCC2)cc1 | -1.1% | 1.31µM* | 2.33µM* | 0.7% | -27.5
O=C1NC(Cc2ccc(O)cc2)c2nc3ccc(Br)cc3c(=O)n2-c2cc3ccccc3cc21 (stereo not drawn) | . | . | . | . | -93.8*
COc1cc2ccccc2cc1C(=O)N1CC(C)OC(C)C1 (stereo not drawn) | . | . | . | . | 4.7
CCc1ccc2c(c1)cc(CN(C(=S)Nc1ccccc1)C1CC1)c1nnnn12 | 4.1% | ? | ? | -4.4% | 5.8
CCOC(=O)C1=CCN(S(=O)(=O)c2ccccc2Cl)C1c1cccc(Br)c1 (stereo not drawn) | . | . | . | . | -26.0
CCCCNC(=O)C(C)(C)n1cc(NC(=O)c2cc(C)oc2C)cn1 | . | . | . | . | 2.8
CCOC(=O)N1CCC(=C2c3ccc(Cl)cc3CCc3cccnc32)CC1 | -15.2% | 10.4µM*! | 11.7µM* | -1.0% | -27.3
Cc1ccc(C(=O)N2CCN(C(=O)c3ccc(C)cc3)C2)cc1 | 4.8% | -13.4% | -8.3%[5.75 µM] | 4.7% | ?
Cc1csc2c(=O)[nH]cnc12 | -1.3% | ? | 13.3% | -2.5% | -14.2
CCc1ccc(CNC(=O)CC2C(=O)NCCN2Cc2ccccc2F)nc1 (stereo not drawn) | -3.5% | ? | ? | ? | ?
COc1cc(C2NC(=O)NC(O)(C(F)(F)F)C2C(=O)c2ccc(Cl)cc2)ccc1O (stereo not drawn) | . | 44.6% | 6.2% | ? | -30.6
Cc1ccc(C)n1-c1ccc(N2CCOCC2)c([N+](=O)[O-])c1 | -13.7% | ? | ? | 35.5µM* | -30.6
SMILES | FBPA Giardia inh | Pf growth 96h | Pf growth 48h | Sm TGR block | HCMV inh
CN(C(=O)c1cc2sccc2n1C)C1CCCCC1 | -3.3% | 2.62µM* | 78.7% | -7.2% | 11.6
O[C@H]1C[C@H](c2ccc(Cl)cc2)N(Cc2cccs2)C[C@@H]1n1cc(-c2ccc(F)cc2)nn1 | . | . | . | . | -7.4
CCOC(=O)c1cc(NC(=O)c2ccc(C)cc2)c(=O)n2c1oc1ccccc12 | . | . | . | 3.2% | -4.8
CC/C(=N\Nc1ccc([N+](=O)[O-])cc1)c1ccccc1 | 1.3% | ? | ? | -2.8% | .
COc1ccc(/C=C/c2ccc3ccccc3[n+]2C)cc1OC | -1.4% | 10.1% | 1.17µM* | 6.4% | .
Cc1ccccc1C(=O)Nc1c(C)nc2ccccn2c1=O | . | . | . | 1.6% | -25.5
Cc1ccc(C2CN=NC23CCc2ccccc2C3=O)cc1 (stereo not drawn) | -5.9% | 3.7µM* | . | -1.0% | 36.0
Cc1cccc(-n2ncc3c2CCCC3NC(=O)CCN2CCCO2)c1C (stereo not drawn) | . | ? | 0.5% | -29.6% | -75.9*
O=C1NC(=O)C(Cc2ccc(OCCN3COc4ccccc4C3=O)cc2)S1 (stereo not drawn) | 21.1% | . | . | . | .
COCCCNC(=O)c1ccc(-n2nc(C(F)(F)F)cc2-c2cccs2)cc1 | -0.3% | . | 11.7µM* | -1.1% | ?
CN(C)S(=O)(=O)c1cc(NC(=O)COC(=O)c2ccc3c(c2)OCO3)ccc1Cl | -1.2% | ? | ? | -5.0% | 25.6
Cc1cc(C)nc(SC2=CS(=O)(=O)c3ccccc32)n1 | -0.8% | -25.4% | ? | -22.7% | -5.5
CCC1CCc2sc(C(=O)OCC(=O)N(CCOC)c3c(N)n(Cc4ccccc4)c(=O)[nH]c3=O)cc2C1 (stereo not drawn) | . | 10.4µM* | ? | -9.8% | -21.1
CC1=CC(C)C2(COC(c3ccc[n+](C)c3)OC2)C(C)C1 (stereo not drawn) | 3.9% | 10.4µM* | ? | ? | -24.0
CC(C)C(CC(=O)NCc1ccco1)c1ccco1 (stereo not drawn) | -18.0% | -2.2% | 0.0% | 22.4µM* | 7.4
Cc1ccc(N2C(=O)CC(Nc3ccc(Cl)c(S(=O)(=O)N(C)C)c3)C2=O)c(C)c1 (stereo not drawn) | -2.2% | 8.2% | 0.0% | 31.6µM* | -16.0
CCN(CC)CCCCCCCCOC(=O)c1cc(OC)c(OC)c(OC)c1 | -4.0% | 10.4µM* | 9.28µM* | 1.6% | 28.7
COc1cc(C2Nc3ccc4ccccc4c3C3=C2C(=O)CC(C)(C)C3)ccc1OC(C)C(=O)O (stereo not drawn) | -9.6% | ? | 1.65µM* | ? | 31.0
COc1ccc(C(=O)N2CCCC(Nc3ccc(F)cc3)C2)cc1F (stereo not drawn) | 13.9% | 10.4µM* | 24.3% | -21.0% | -17.6
COc1cccc(CNS(=O)(=O)c2ccc(S(=O)(=O)N3CCCC3)cc2)c1 | 7.92µM* | ? | ? | 44.7µM* | 6.7
COc1ccc(C(=O)CCC(=O)N2CCN(c3ccc(C)cc3)C(C)C2)cc1 (stereo not drawn) | 2.3% | 9.28µM* | -15.6% | 8.8% | -25.4
CC(C)(C)C(=O)N1CCN(c2ccc(NC(=O)c3ccc([N+](=O)[O-])o3)cc2)CC1 | -4.5% | 7.38µM* | ? | -25.7% | -98.5*
CN[C@H]1C[C@@H](c2ccccc2)N(C(C)=O)C[C@H]1CO | . | . | . | . | 26.4
O=C(NNC1CC(=O)N(c2ccc3c(c2)OCCO3)C1=O)c1ccccc1 (stereo not drawn) | 4.7% | ? | -6.0% | -2.4% | 19.0
CN(C)c1ccc(NC(=S)NC23CC4CC(CC(C4)C2)C3)cc1 | 2.6% | 0.586µM* | 5.22µM* | 7.6% | ?
COc1ccc([N+](=O)[O-])cc1NC1C2CC3CC(C2)CC1C3 (stereo not drawn) | . | 0.522µM* | 7.9% | 7.1% | -35.2
COCCn1c(C)cc(C(=O)COc2cccnc2[N+](=O)[O-])c1C | ? | -13.0% | 41.5% | ? | -84.4*
